# In PubChem BioAssay AID1479 (National Center for Advancing Translational Sciences (NCATS), 2009):
# Screen size: about 280,000 compounds; about 820 (0.29%) were called active. Roughly 1% stayed inconclusive and do not appear here. Many of the other results were omitted from the sample, so actives are more common in it than they were. Unmarked numbers belong to inactive results. Calls come from the whole dose curve; as a rule, active = well fitted curve in either direction with a large enough effect; inconclusive = small, poorly fitted or top-dose-only effect; inactive = flat fitted curve, though single readings scatter.
# Assay: Total Fluorescence Counterscreen for Inhibitors of the Interaction of Thyroid Hormone Receptor and Steroid Receptor Coregulator 2
# Conditions: TRb/SRC2 Texas Red total fluorescence interference; series mostly up to 106 µM; fluorescence change, negative = quenching: at the top concentration
# Method in brief: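 Flags fluorescent or light-absorbing compounds by total fluorescence, S + 2P, at 555 nm excitation and 632 nm emission. Mixture: 20 nM Texas Red SRC2 peptide, 0.6 uM human TRb LBD, 1 uM T3, 5% DMSO; compound exposure 5 h at ambient temperature.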
# % is set by controls: 0 for no effect and ±100 for the full control effect; potency is the fitted concentration of half-maximal effect; tags give direction and shape of the fitted curve or compound fluorescence and quenching.
SMILES,"fluorescence change, negative = quenching",Potency
O=C(Nc1cc(C(F)(F)F)ccc1Cl)c1ccc2c(c1)CCN2S(=O)(=O)c1ccccc1,1.06%,–
COc1ccc(CCNC(=O)CCCCn2c(=O)c3ccccc3n(Cc3ccccc3C)c2=O)cc1OC,10.7%,–
Oc1ccc(O)c2c(O)cccc12,–,28.2 µM [quencher] (active)
CCOC(=O)c1ccc(CSc2nnc3cc(C)c4ccccc4n23)cc1,–,1.41 µM [quencher] (active)
Cc1ccc(-c2noc(CSc3nnc(-c4ccc(Cl)cc4)n3C)n2)cc1,6.15%,–
COc1ccccc1N1CCN(c2ncnc3onc(-c4ccc(F)cc4)c23)CC1,-4.64%,–
Cn1c(=O)[nH]c(=O)c2c1nc(NCCc1ccccc1)n2Cc1ccc(F)cc1,-0.664%,–
Cc1ccccc1CNC(=O)C1CCCN(S(=O)(=O)N(C)c2ccc(F)cc2)C1 (stereo not given),-1.26%,–
CCOc1cc(C2c3c(-c4ccc(Br)cc4)n[nH]c3C(=O)N2c2ccc(Cl)cc2)ccc1O (stereo not given),0.442%,–
CCn1cc(C(=O)N2CCN(c3cc(Cl)ccc3C)CC2)c(=O)c2cc(S(=O)(=O)N3CCCC3)ccc21,-1.15%,–
CCOc1ccc2nc(N3CCC(C(=O)Nc4cc(C)ccc4C)CC3)sc2c1,4.05%,–
O=C(Nc1ccc(OC(F)(F)F)cc1)c1cc2c(=O)n3ccccc3nc2s1,-8.23%,–
CC(=O)c1cccc(Nc2ccc3cc(S(=O)(=O)N4CCC(C)CC4)ccc3n2)c1,-2.64%,–
COc1ccc(OC)c(NC(=O)CSC2=Nc3ccccc3C3=NC(CC(=O)NCCc4ccccc4)C(=O)N23)c1 (stereo not given),-2.61%,–
CN(C)c1ccc(N/C=C/C(=O)C(F)(F)F)cc1,–,44.7 µM [fluorescent] (active)
CN(C(=O)CSc1nnc(NC(=O)Nc2ccccc2)s1)c1ccccc1,-1.97%,–
Fc1ccc(-c2nn(-c3ccccc3Cl)c3c2cnc2ccccc23)cc1,1.1%,–
CC(=O)N1CCCc2cc(S(=O)(=O)N3CCC(C(=O)NCc4ccc(F)cc4)CC3)ccc21,-33.4%,–
Cc1cccc(CSc2nc3ccncc3n2CC(=O)N(C)C2CCCCC2)c1,-0.651%,–
COc1cc2ccccc2cc1C(=O)Nc1cccc(-c2nc3ccccc3o2)c1,0.567%,–
O=[N+]([O-])c1cccc(S(=O)(=O)N2CCCCCC2)c1,-2.2%,–
CC(Nc1ccc(-c2nc(-c3ccco3)no2)cc1[N+](=O)[O-])c1ccccc1 (stereo not given),-1.44%,–
Cc1ccc(-c2cn3c(n2)sc2cc(C(=O)NCc4cccs4)ccc23)c(C)c1,4.67%,–
CCCCNC(=O)c1ccc2c(c1)NC(=O)C(C(C)C)N2 (stereo not given),–,0.0562 µM [quencher] (active)
CCOC(=O)c1cccc(NC(=O)c2cc(S(=O)(=O)N3CCCC(C)C3)cn2C)c1 (stereo not given),0.77%,–

SMILES,"fluorescence change, negative = quenching",Potency
CCCSc1ncc(Cl)c(C(=O)Nc2sc3c(c2C(=O)NCCOC)CCCC3)n1,–,0.1 µM [quencher] (active)
COc1ccccc1CNC(=O)c1ccccc1NC(=O)c1nsc2ccccc12,-0.019%,–
O=C(Cn1c(=O)nc(-c2ccccc2)c2cc(Cl)ccc21)NCc1ccc(Cl)cc1,-1.77%,–
O=C(CC1N=C2c3ccccc3N=C(SCc3cccc(Cl)c3)N2C1=O)NCc1ccc2c(c1)OCO2 (stereo not given),-0.205%,–
CC1CN(C(=O)N2CCC(C(=O)NCc3ccco3)CC2)c2cc(Cl)ccc2O1 (stereo not given),8.47%,–
Cc1oc2ccc(O)c(CN3CCC(C)CC3)c2c1C(=O)Nc1ccccc1,-29.7%,–
COc1ccc(C)cc1N(CC(=O)N1CCC(C)CC1)S(=O)(=O)c1ccc(C)cc1,6.06%,–
CCCN(CCC)CCNC(=O)c1ccc2c(c1)NC(=O)C(CS(=O)(=O)Cc1cccc(Br)c1)N2 (stereo not given),-0.748%,–
Cc1ccc(C)c(N2CCN(C(c3ccccc3)c3nnc(-c4ccccc4)o3)CC2)c1 (stereo not given),0.0308%,–
CN1c2ccc(Cl)cc2-c2nc(SCC(=O)Nc3cc(F)ccc3F)ncc2S1(=O)=O,0.99%,–
CCCCNC(=O)CCNC(=O)c1ccc(C(C)(C)C)cc1,-2.87%,–
O=C(CCSCc1ccccc1F)N1CCN(c2ccc(Cl)cc2)CC1,-2.62%,–
CCOC(=O)c1c(N)sc(C(C)=O)c1C,1.41%,–
CCCCCCCCCCCCCCCC,-2.34% [at 201 µM],–
O=C(Nc1ccc(F)cc1F)c1cnn(-c2ccc(F)cc2)c1-n1cccc1,0.454%,–
COc1cccc(CN2C(=O)CCC2(C)C(=O)NC2CCCCCC2)c1 (stereo not given),1.09%,–
COc1ccccc1NC(=O)c1cc(C2CC2)nc2c1c(C)nn2-c1ccc(C)cc1,-0.295%,–
COc1ccc2c(c1)C=CC1(O2)N(CCO)c2ccccc2C1(C)C (stereo not given),–,50.1 µM [fluorescent] (active)
COC(=O)c1ccc(NC(=O)CCc2c(C)nc3c(c(C)nn3-c3ccc(C)cc3)c2C)cc1,-1.65%,–
CCOCCCNC(=O)c1c(NC(=O)Cc2coc3ccc(C)cc23)sc2c1CCC2,–,35.5 µM [quencher] (active)
COc1ccccc1NC(=O)CSc1oc(-c2ccco2)nc1S(=O)(=O)c1ccc(Br)cc1,0.994%,–
CCc1cccc(NC(=O)Cn2nc(CC)n3c(cc4cc(C)ccc43)c2=O)c1,-3.05%,–
O=C(CN1CCSc2ccccc21)N1CCN(c2ccccc2)CC1,-0.0734%,–
COc1ccccc1NC(=O)CN1C(=O)c2ccccc2Sc2ccc(C(=O)N3CCCC3)cc21,-6.38%,–
O=C(NCCc1ccccc1)c1ccc2c(c1)N(Cc1ccccc1)C(=O)c1ccccc1S2(=O)=O,-5.87%,–

SMILES,"fluorescence change, negative = quenching",Potency
CCN(C(=O)Cn1cc(S(=O)(=O)N2CCN(c3ccccc3F)CC2)c2ccccc2c1=O)c1ccc(C)c(C)c1,-2.35%,–
COc1ccc(-c2nnc(SCC(=O)Nc3ccc(C(C)C)cc3)nc2-c2ccc(OC)c(OC)c2)cc1OC,0.883%,–
COc1cccc(-c2nc(S(=O)(=O)c3ccc(C)cc3)c(NCc3ccccc3)o2)c1,-2.77%,–
COc1ccc(CNc2nc(-c3ccccc3)nn2C(=O)c2ccccc2OC)cc1,1.36%,–
COc1ccc(CCC(=O)NCc2ccc3c(c2)CCN3C(=O)c2ccc(F)cc2)cc1,-12.6%,–
Cc1ccccc1CN1C(=O)c2ccccc2Sc2ccc(C(=O)NCCCN3CCOCC3)cc21,0.0604%,–
O=C(Nc1nnc(S(=O)(=O)N2CCCc3ccccc32)s1)c1cccc(F)c1,-0.796%,–
N#C/C(=C/c1ccc(N2CCCCC2)o1)C(=O)NCCc1c[nH]c2ccccc12,-0.527%,–
CC1CCN(S(=O)(=O)c2ccc3c(c2)N(CC(=O)NCc2ccccc2Cl)C(=O)CO3)CC1,-0.255%,–
CC(C)(C)c1ccc(NC(=O)NCc2ccco2)cc1,-4.34%,–
Cn1c(C(=O)Nc2cccc(C(F)(F)F)c2)cc2c(=O)n3ccccc3nc21,–,44.7 µM [quencher] (active)
CN(C)S(=O)(=O)c1cccc(NC(=S)NCc2ccc3c(c2)OCO3)c1,-3.31%,–
COCCNc1ncnc2c1c(-c1ccccc1)cn2-c1ccc(C)c(Cl)c1,-0.894%,–
N#C/C(=C\c1ccc(N2CCOCC2)o1)C(=O)N1CCOCC1,0.512%,–
COCCCNC(=O)c1c(NC(=O)c2cc(=O)c3cc(C)c(C)cc3o2)sc2c1CCCC2,8.54%,–
N#C/C(=C/c1ccc(N2CCOCC2)o1)C(=O)N1CCOCC1,–,44.7 µM [fluorescent] (active)
Cc1ccccc1C(=O)N(Cc1ccc(N(C)C)cc1)CC1CCCO1 (stereo not given),0.685%,–
COc1ccc(CNC(=O)Cc2coc3ccc(C(C)C)cc23)cc1,-20.8%,–
CCOC(=O)c1ccc(NC(=O)CCn2c(=O)oc3ccccc32)cc1,–,501 µM [quencher] (active)
CCN(CC)S(=O)(=O)c1ccc2c(c1)nc(CN(C)C(=O)Nc1ccc(Cl)cc1)n2C,0.355%,–
CCOc1ccc(N2CC(C)Cn3c2nc2c3c(=O)n(Cc3c(F)cccc3Cl)c(=O)n2C)cc1 (stereo not given),-2.1%,–
CC1CCCN(c2nc3c(S(=O)(=O)c4ccc(C(C)C)cc4)nnn3c3ccsc23)C1 (stereo not given),-1.97%,–
Fc1ccc(CN2CCc3nc(Nc4ccccc4)ncc3C2)cc1F,-1.99%,–
CC(=O)N(CCN(C(C)=O)C(C)=O)C(C)=O,-0.655% [at 201 µM],–
CCOC(=O)c1ccc(NC(=O)CC2C(=O)N(c3cccc(OC)c3)C(=O)N2C2CCCCC2)cc1 (stereo not given),-1.55%,–
